According to PubChem BioAssay (NCATS):
Inconclusive results are not listed. Calls of active or inactive are those of the source. Calls come from the whole dose curve; as a rule, active = well fitted inhibition curve with a large enough effect; inconclusive = small, poorly fitted or top-dose-only effect; inactive = flat fitted curve, though single readings scatter.

Legend:
[1] = biological target: Glutathione peroxidase 1 (Homo sapiens) (UniProt P07203); assay: Primary qHTS Assay for Inhibitors of Recombinant Selenoprotein Glutathione Peroxidase 1 (GPX1) (AID 1845191); note: nearly all actives have a fitted effect of over 65% in size; for activity, negative = inhibition: % is set by controls: 0 for no effect and ±100 for the full control effect
Procedure, shortened: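 GPX1 10 nM, GR 100 nM, GSH 1 mM, NADPH 0.5 mM, CHP 0.5 mM (final). 30-min cpd preincubation, RT. Ex340/Em450 read t=0, t=15 min.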

[2] = biological target: Phospholipid hydroperoxide glutathione peroxidase GPX4 (Homo sapiens) (UniProt P36969); assay: Primary qHTS Assay for Inhibitors of Recombinant Selenoprotein Glutathione Peroxidase 4 (GPX4) (AID 1845192); note: nearly all actives have a fitted effect of over 65% in size; for activity change, negative = inhibition: series mostly up to about 50 µM; % is set by controls: 0 for no effect and ±100 for the full control effect
Procedure, shortened: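 qHTS, GR-coupled: GPX4 200 nM + cpd 30 min RT → GSH 1 mM, NADPH 0.5 mM, GR 100 nM → CHP 0.5 mM start; fluor 340/450 at t0 and t15 min; no-enzyme wells as control.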

[3] = biological target: Luciferin 4-monooxygenase (Photinus pyralis) (UniProt P08659); assay: Primary firefly luciferase (FLuc) qHTS assay for identification of artifact compounds. (AID 1845220); note: nearly all actives have a fitted effect of over 60% in size;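 for activity change, negative = inhibition: series mostly up to about 54 µM; plate controls were DMSO vehicle for no effect and no enzyme for full effect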
Procedure, shortened: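 qHTS, 15 min compound preincubation with substrate (10 uM luciferin, 10 uM ATP) at RT, then 10 nM FLuc; 5 min; luminescence; % inhibition vs no-enzyme/DMSO controls, 4-parameter Hill fit.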

Glutathione peroxidase 1 (Homo sapiens), sequence (P07203 whole entry, looked up): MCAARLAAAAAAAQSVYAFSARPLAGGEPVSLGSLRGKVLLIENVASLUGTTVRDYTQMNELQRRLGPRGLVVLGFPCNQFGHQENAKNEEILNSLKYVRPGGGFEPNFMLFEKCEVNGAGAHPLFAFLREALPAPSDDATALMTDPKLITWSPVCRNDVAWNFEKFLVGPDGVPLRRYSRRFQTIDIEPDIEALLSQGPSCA
Phospholipid hydroperoxide glutathione peroxidase GPX4 (Homo sapiens), sequence (P36969 whole entry, looked up): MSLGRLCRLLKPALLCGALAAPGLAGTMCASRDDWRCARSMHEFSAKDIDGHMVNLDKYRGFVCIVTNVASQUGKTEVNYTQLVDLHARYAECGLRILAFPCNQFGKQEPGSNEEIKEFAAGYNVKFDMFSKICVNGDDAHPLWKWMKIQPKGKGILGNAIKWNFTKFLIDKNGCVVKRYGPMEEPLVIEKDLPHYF

C=C[C@@]1(C)CC(=O)C2[C@](C)(O1)[C@@H](OC(C)=O)[C@@H](O)[C@H]1C(C)(C)CCC[C@]21C (stereo partly drawn)
inactive: Potency [1] | Potency [2] | outcome [3] inactive [at 11.6 µM]

O=C(C1CC1)N1CC[C@@H](Cc2n[nH]c(=O)n2-c2ccc(-c3ccc4occc4c3)cc2)C1
inactive: Potency [1] | Potency [2] | Potency [3]

CCOC(=O)c1ccnc(CNCC(=O)N(CC)CCN(C)C)c1
inactive: Potency [1] | Potency [2] | Potency [3]

CC1CCC(=O)CC(O)C(O)CC(=O)O1 (stereo not drawn)
inactive: Potency [1] | Potency [2] | Potency [3]

Nc1c(Br)cc(Br)cc1CNC1CCC(O)CC1 (stereo not drawn)
inactive: Potency [1] | Potency [2] | Potency [3]

CC12CC34C=CC(=O)C(C)(CCC(=O)O)C3C(CC1C4)O2 (stereo not drawn)
inactive: Potency [1] | Potency [2] | Potency [3]

Cc1ccc(Sc2cncc3sc(C(N)=O)cc23)cc1
inactive: Potency [1] | Potency [2] | Potency [3]

C[C@]12CC[C@@H]3c4ccc(O[C@@H]5O[C@H](C(=O)O)[C@@H](O)[C@H](O)[C@H]5O)cc4CC[C@H]3[C@@H]1CCC2=O
inactive: Potency [1] | Potency [2] | Potency [3]

COc1c(C(CC(C)C)OC(C)=O)ccc(Oc2c(O)cc(C)cc2/C=C/C(C)=O)c1C(=O)O (stereo not drawn)
inactive: Potency [1] | Potency [2] | Potency [3]

O=C(/C=C/c1ccc(O)cc1)OC[C@]12O[C@H]1[C@@H](O)[C@@H]1C=CO[C@@H](O[C@@H]3O[C@H](CO)[C@@H](O)[C@H](O)[C@H]3O)[C@@H]12
inactive: Potency [1] | Potency [2] | Potency [3]

C/C=C(\C)C(=O)O[C@@H]1CC2[C@@H](CC=C3C[C@@H](O[C@H]4C[C@H](OC)[C@H](O[C@H]5C[C@H](OC)[C@H](O[C@H]6C[C@H](OC)[C@H](O[C@H]7C[C@@H](OC)[C@H](O[C@@H]8O[C@H](CO)[C@@H](O)[C@H](O)[C@H]8O)[C@@H](C)O7)[C@@H](C)O6)[C@@H](C)O5)[C@@H](C)O4)CC[C@@]32C)[C@@]2(O)CC[C@H](C(C)=O)[C@@]12C (stereo partly drawn)
inactive: activity, negative = inhibition [1] -14% [at 9.52 µM] | activity change, negative = inhibition [2] -7.77% [at 9.73 µM] | activity change, negative = inhibition [3] 2.2% [at 11.6 µM]
